# According to PubChem BioAssay (NCI):
# Compounds without any hit were thinned out: in the full panel of roughly 83,000, 20% have a hit.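 A percent growth of 40 corresponds to 60% growth inhibition; 0 means no net growth; -100 means all cells died. Active threshold: below 10.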 A number with no mark means an inactive call. Calls of active or inactive are those of the source.
# How the values were obtained:
# Experiment in all cases: NCI-60 one-dose screen, 48 h (100 = growth as untreated, 0 = no growth, -100 = all killed)
# Details in all cases: 10 µM unless noted
# NCI-H23 lung = tested on: NCI-H23 lung
# NCI-H226 lung = tested on: NCI-H226 lung
# NCI-H322M lung = tested on: NCI-H322M lung
# HOP-62 NSCLC = tested on: HOP-62 NSCLC
# NCI-H460 lung = tested on: NCI-H460 lung
# HOP-92 NSCLC = tested on: HOP-92 NSCLC
# NCI-H522 lung = tested on: NCI-H522 lung
# A549/ATCC NSCLC = tested on: A549/ATCC NSCLC
# 786-0 renal = tested on: 786-0 renal
# COLO 205 colon = tested on: COLO 205 colon
# DU-145 prostate = tested on: DU-145 prostate
# K-562 leukemia = tested on: K-562 leukemia
# MALME-3M melanoma = tested on: MALME-3M melanoma
# MDA-MB-231 breast = tested on: MDA-MB-231 breast
# RXF 393 renal = tested on: RXF 393 renal
# SF-268 CNS = tested on: SF-268 CNS
# SF-295 CNS = tested on: SF-295 CNS
# SF-539 CNS = tested on: SF-539 CNS
# M14 melanoma = tested on: M14 melanoma
# UACC-257 melanoma = tested on: UACC-257 melanoma
SMILES,growth (NCI-H23 lung),growth (NCI-H226 lung),growth (NCI-H322M lung),growth (HOP-62 NSCLC),growth (NCI-H460 lung),growth (HOP-92 NSCLC),growth (NCI-H522 lung),growth (A549/ATCC NSCLC),growth (786-0 renal),growth (COLO 205 colon),growth (DU-145 prostate),growth (K-562 leukemia),growth (MALME-3M melanoma),growth (MDA-MB-231 breast),growth (RXF 393 renal),growth (SF-268 CNS),growth (SF-295 CNS),growth (SF-539 CNS),growth (M14 melanoma),growth (UACC-257 melanoma)
COC(=O)[C@]12CC[C@@H](C)[C@H](C)[C@@H]1C1=CC[C@@H]3[C@@]4(C)C(C=O)=C[C@@](C)(COC(=O)c5ccco5)[C@@H]4[C@H](O)C[C@@]3(C)[C@]1(C)CC2,-13.5% (active),-41.5% (active),33.1%,-7.36% (active),-59.6% (active),-54.7% (active),-47.9% (active),7.92% (active),-22.9% (active),-78.6% (active),-74.3% (active),2.92% (active),-63.6% (active),-47.4% (active),-63% (active),2.92% (active),-76.2% (active),-62.6% (active),-23.3% (active),–
O=C(Nc1cccc(-n2cc(-c3ccncc3)c(-c3ccc(Cl)c(O)c3)n2)c1)c1ccccc1,90.8%,89.6%,89.2%,46.7%,48.7%,3.59% (active),42.3%,52.6%,76.1%,100%,56.9%,60.7%,53.1%,63.2%,0.59% (active),68.3%,–,74.7%,54.9%,44.2%
OB(O)c1cccc(-c2nc3ccc4[nH]ncc4c3c3c2CCCC3)c1F,59%,37.9%,48.1%,29.3%,22.2%,27.1%,26.9%,47.9%,34.8%,38.7%,49.5%,66.2%,120%,40.9%,-20.1% (active),53%,69.3%,8.65% (active),79.7%,115%
ClC(Cl)c1nc(-c2ccccc2)nc2cc(-c3ccccc3)nn12,51.5%,89.9%,96.6%,44.4%,74.9%,62.8%,97.1%,46.1%,80.1%,59.5%,32.4%,36.9%,93%,60%,19.8%,57.2%,97.7%,79%,98.7%,102%
COc1cc2c(cc1O)CCN1C[C@@H](CC(C)C)[C@@H](O)C[C@@H]21,99.9%,96.6%,105%,93.5%,116%,63.8%,93.6%,107%,92%,127%,111%,96%,100%,103%,107%,107%,97.4%,96.7%,100%,99.5%
Nc1ccc(C(=O)CSc2nc3ccccc3[nH]2)cc1,98.4%,108%,108%,111%,106%,116%,101%,99.8%,93.5%,120%,103%,103%,107%,105%,110%,99.4%,98.1%,104%,108%,107%
Nc1nc(=O)c2ccccc2s1,109%,112%,108%,98.2%,115%,94.5%,122%,111%,103%,107%,124%,122%,110%,109%,118%,113%,105%,–,107%,118%
COc1ccc(-c2ccc(C)n2-c2ccc(-c3nc4ccccc4s3)cc2)cc1,81.4%,85.2%,98.2%,87.6%,88.8%,86.2%,89.4%,85.6%,100%,94%,104%,91.6%,108%,68.4%,94.7%,96%,86.5%,99.3%,103%,109%
COc1ccc(/C=C2\CN(Cc3cn(CCNc4ccnc5cc(Cl)ccc45)nn3)C/C(=C\c3ccc(OC)c(OC)c3)C2=O)cc1OC,48%,17%,44.7%,-7.73% (active),-28.5% (active),-16.1% (active),-67.8% (active),22.7%,15.9%,10.1%,0.0798% (active),2.21% (active),-27.7% (active),-0.28% (active),-52.1% (active),9.6% (active),–,-12.5% (active),3.7% (active),5.32% (active)
COc1cc(-c2nn(-c3cccc(NC(=O)Nc4cccc(C(F)(F)F)c4)c3)cc2-c2ccncc2)ccc1Cl,-12.4% (active),4.3% (active),21.7%,-29.8% (active),-7.91% (active),-33.6% (active),-30.8% (active),-14% (active),-15% (active),-88.9% (active),9.75% (active),1.6% (active),-32.1% (active),-28.8% (active),-69.8% (active),2.35% (active),–,-34.2% (active),-61.5% (active),-52.9% (active)
NC(=N\N=C/c1ccc(O)cc1)/C(N)=N\N=C/c1ccc(O)cc1,90.9%,101%,77.5%,79.3%,35.9%,79%,31.4%,52.5%,52.6%,124%,63%,23.7%,65.3%,64.8%,105%,58.4%,29.2%,–,39.5%,85.4%
COc1ccc(C2=CC(c3cc(OC)c(OC)c(OC)c3)NC(=O)N2)cc1OC (stereo not given),27.3%,64.3%,-9.67% (active),32.6%,1.25% (active),6.24% (active),-8.71% (active),19%,27.9%,-24.1% (active),-17.1% (active),10.6%,11.2%,21.8%,0.616% (active),32.2%,6.53% (active),–,17.2%,57.2%
Cc1cc(C(C)(C)C)ccc1S,108%,96.3%,95.9%,96.2%,114%,86.3%,85.8%,111%,99.9%,116%,116%,99.8%,113%,115%,103%,102%,102%,–,112%,108%
CCCCCCCCCCCCCCCCNC(=O)OC(C)C,54.1%,69.1%,-20.9% (active),40.5%,2.2% (active),53%,-54.3% (active),10.3%,83.9%,-29.6% (active),-23.3% (active),8% (active),81.2%,23.8%,80.1%,64.9%,20.8%,–,35.7%,95.8%
O=C1Nc2ccc3c(c2/C1=C\c1cc2c(cc1Br)OCO2)OCO3,19.5%,13.4%,1.4% (active),-21.3% (active),-31.2% (active),-5.47% (active),16.4%,27.9%,10.7%,-37.1% (active),-12.6% (active),14.9%,-5.38% (active),24.5%,-16.3% (active),33.8%,11.2%,-36% (active),-6.52% (active),58.3%
COc1cc(-c2nn(-c3cccc(NC(=O)Nc4cc(C(F)(F)F)cc(C(F)(F)F)c4)c3)cc2-c2ccncc2)ccc1Cl,-3.3% (active),8.68% (active),26.1%,-77.6% (active),-49.7% (active),-50.2% (active),-34.4% (active),-23.8% (active),-71.1% (active),-98.7% (active),3.89% (active),-10.7% (active),-10.7% (active),-92% (active),-68.1% (active),-46.3% (active),–,-53.5% (active),-42.1% (active),-45.1% (active)
